High-throughput results from PubChem.
Shown are actives, neighbours in structure and some others; about 19% of the full set was active somewhere.
ELG1 repair inh = ELG1-dependent DNA repair inhibition; HEK293T ELG1-luciferase reporter, luminescence, 16 h; DNA damage induced by 5-fluorouridine; actives 2.3% (n = 330,000); Potency, µM (series often up to 46.1 µM), without a hit: at the highest dose activity change, negative = inhibition, actives largely listed as inhibitors; note: potency is the fitted concentration of half-maximal effect; nearly all actives have a fitted effect of over 55% in size
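Step one: seed 2,000 cells per well. Step two: pin-transfer compound or DMSO alongside 5-fluorouridine. Step three: incubate 16 hr, 37 °C, 5% CO2. Step four: add ONE-Glo, wait 30 min, read luminescence.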
DT40 TDP1 CPT = growth inhibition of DT40 Tdp1-/-;hTDP1 cells with camptothecin (screen for TDP1 inhibitors); Potency, µM (series often up to 46.2 µM), inactives show at the top dose activity change, negative = growth inhibition, usual class: inhibitors; actives 12% (n = 420,000); chicken DT40 Tdp1-/-;hTDP1 cells + 20 nM CPT, ATP luminescence, 48 h; note: potency is the fitted concentration of half-maximal effect; nearly all actives have a fitted effect of over 55% in size
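Chicken DT40 Tdp1-/- cells complemented with human TDP1, 400 cells/well, exposed to compounds plus 20 nM camptothecin for at least 48 h at 37 C; viability read as ATP content by CellTiter-Glo luminescence.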
DT40 TDP1 no CPT = qHTS for Inhibitors of human tyrosyl-DNA phosphodiesterase 1 (TDP1): qHTS in cells in absence of CPT; DT40 Tdp1-/- hTDP1 cells, no CPT, ATP luminescence, 48 h; Potency, µM (doses to about 46.2 µM), for inactives: at the highest dose activity change, negative = growth inhibition, most hits filed as inhibitors; actives 15% (n = 420,000); AID 686978, 2013; note: potency is the fitted concentration of half-maximal effect; nearly all actives have a fitted effect of over 55% in size
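Seeded 400 DT40-hTDP1 cells/well (vehicle DMSO, no 20 nM CPT); pinned compounds; ≥48 hr at 37 °C; CellTiter-Glo luminescence as viability measure.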
IL1B secr inh = inflammasome signaling inhibition, IL-1 beta readout; THP-1 LPS/ATP IL-1B secretion, AlphaLISA, 16 h; hits give low values; activity change, % at 57.5 µM; actives 4.7% (n = 360,000); AID 743279; in the data active = activity change below about -50%; inconclusive = mostly about -30% to -49%
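Secreted IL-1B measured by AlphaLISA bead assay after 16 h compound exposure of THP-1 cells; compounds (final up to 57.5 uM) added 1 h before LPS (250 ng/mL) and ATP (1.25 mM) stimulation; lower signal means less secretion.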
Giardia killer = Giardia lamblia killing; Giardia lamblia trophozoite viability; activity change, % at 7.66 µM, hits read low; actives 0.15% (n = 340,000); AID 540267; in the data active = activity change below about -80%; inconclusive = between about -30% and that limit;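 note: parasites exposed to compound for two days anaerobically before the ATP read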
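Luminescent ATP signal served as the viability read-out, measured 15-30 min after adding ATP detection reagent to trophozoites that had been incubated with compounds for 48 hrs at 37 deg C anaerobically at 100 cells/well.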
TDP1 inh = TDP1 (human) enzyme inhibition | recombinant TDP1, AlphaScreen DNA substrate cleavage | Potency, µM (titrated, usually from 130 µM), for the others: at the highest dose activity change, negative = inhibition, most hits filed as inhibitors | actives 0.28% (n = 350,000) | AID 485290; note: potency is the fitted concentration of half-maximal effect; nearly all actives have a fitted effect of over 40% in size
Target sequence (Q9NUW8 whole entry, looked up): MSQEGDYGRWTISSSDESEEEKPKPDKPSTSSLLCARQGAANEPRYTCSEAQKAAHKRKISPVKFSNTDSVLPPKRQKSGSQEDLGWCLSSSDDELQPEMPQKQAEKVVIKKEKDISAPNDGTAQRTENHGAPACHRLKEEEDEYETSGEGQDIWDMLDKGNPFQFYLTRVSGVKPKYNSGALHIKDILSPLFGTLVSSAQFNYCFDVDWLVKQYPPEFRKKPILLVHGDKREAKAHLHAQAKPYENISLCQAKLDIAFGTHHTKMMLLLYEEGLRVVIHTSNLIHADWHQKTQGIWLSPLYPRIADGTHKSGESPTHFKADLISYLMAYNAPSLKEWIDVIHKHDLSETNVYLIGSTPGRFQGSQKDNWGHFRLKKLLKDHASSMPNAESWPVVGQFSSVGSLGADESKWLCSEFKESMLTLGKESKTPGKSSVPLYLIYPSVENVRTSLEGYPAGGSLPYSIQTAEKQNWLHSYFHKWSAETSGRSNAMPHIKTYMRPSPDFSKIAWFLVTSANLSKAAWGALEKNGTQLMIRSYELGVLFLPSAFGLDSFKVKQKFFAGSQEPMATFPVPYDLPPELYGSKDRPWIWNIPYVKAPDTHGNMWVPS
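Tdp1 1 nM final; 15 min RT w/ cpd; substrate 15 nM, 5 min; beads 10 ug/ml, 10 min; AlphaScreen read. Neg ctrl: no enzyme.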
* hit, by the source's call; i = inactive; u = inconclusive; x = no result shown; [ ] = another dose, or the depositor's remark. Unless noted, calls come from the whole dose curve; as a rule, active = well fitted curve in the direction sought with a large enough effect; inconclusive = small, poorly fitted or top-dose-only effect, or another doubt; inactive = no such curve, though single readings can be large; an effect the other way counts as inactive or inconclusive. % is set by controls: 0 for no effect and ±100 for the full control effect.

SMILES | ELG1 repair inh | DT40 TDP1 CPT | DT40 TDP1 no CPT | IL1B secr inh | Giardia killer | TDP1 inh
Cc1cc(NC(=O)COC(=O)C2CC(=O)N(c3cccc(Cl)c3)C2)no1 (stereo not given) | u | -21.5% | -15.7% | 4.4 | -11.2 | 4.5%[0.0935 µM]
COc1cccc(CNCc2ccc(SC)cc2)c1OC | 6.2% | u | u | u | 4.7 | 0.0%
O=C1Nc2cc3c(cc2C1=O)sc1ccccc13 | -18.3% | 20.6µM* | 29.1µM* | x | -0.3 | x
CCOC(=O)Cn1ccc(NC(=O)COc2ccc(F)cc2F)n1 | 27.7% | -2.7% | 3.3% | 10.8 | 2.4 | 0.6%
COc1ccc(-n2cc(CNCCc3cscn3)c(-c3ccccc3Cl)n2)cc1 | -1.3% | 16.4µM* | 11.6µM* | -63.3* | 37.8 | 3.7%
COc1ccc(CCC(=O)NCCc2csc(-c3ccc(F)cc3)n2)cc1 | x | u | u | x | x | -1.8%
CCc1cc2c(=O)[nH]c(CC(N)=O)nc2s1 | 11.9% | 0.7% | -14.3% | -65.8* | 33.0 | 0.0%
Cn1c(-c2cccs2)[n+](C)c2ccccc21 | u | u | 18.4µM* | 7.1 | 17.7 | 3.8%
C=CCN1C(=O)C(C)(C)N(C(C)=O)c2ccccc21 | -9.1% | -13.9% | 4.8% | 0.5 | 6.2 | -2.5%
Cc1coc2cc3oc(=O)c(CCC(=O)NCCCn4ccnc4)c(C)c3cc12 | 0.0% | u | u | -17.8 | u | x
COc1ccc2c(c1)c(C(=O)CN(C)C)c(C)n2C | x | -0.2% | -17.7% | x | x | x
COc1cc([N+](=O)[O-])ccc1NC(=O)N1CCN(c2cc(-c3noc(C)n3)ccc2C)CC1 | x | -23.2% | u | x | x | 7.7%
CCOc1ncccc1C(=O)OCC(=O)Nc1nnc(-c2ccccc2)o1 | 16.2% | u | 23.1µM* | 8.6 | -16.1 | -7.3%
O=C(CSc1ccc(Cl)cc1)Nc1ccccc1N1CCN(C(=O)c2ccccc2)CC1 | u | 16.4µM* | 18.4µM* | -3.8 | 6.3 | 1.0%
O=C(N/N=C\c1cc([N+](=O)[O-])ccc1N1CCCC1)c1ccccn1 | u | u | -21.4% | -16.6 | -14.9 | -3.7%
CC1(C(=O)NS(=O)(=O)c2ccccc2Cl)CCN1C(=O)C/C=C/c1ccccc1 (stereo not given) | x | -9.1% | 3.1% | 1.1 | x | x
CC(C)Cn1nc(NC(=O)c2cccc(Cl)c2)c2cc3ccccc3nc21 | x | 14.6µM* | 8.2µM* | x | x | -1.2%
CC(=O)N1CCN(c2ccc(NC(=O)c3cccc([N+](=O)[O-])c3)cc2)CC1 | -18.1% | -16.3% | -27.0% | -9.8 | 7.8 | x
CCOC(=O)Nc1ccc2nc(Sc3ccc(Cl)cc3)sc2c1 | -19.6% | 5.8µM* | 5.8µM* | 42.7 | 8.6 | 2.5%
CN(C)CCCNC(=O)C[C@H]1C[C@H](C(=O)N2CCCCC2)[C@@]2(C)c3[nH]c4cc(-c5ccco5)ccc4c3CCN2C1=O | 14.7% | u | u | 0.0 | -0.4 | 1.0%[56.1 µM]
COc1cccc(C2CC(=O)Nc3cc4c(cc32)CCC4)c1 (stereo not given) | -12.0% | 4.11µM* | 2.59µM* | 62.9 | -0.9 | 1.2%
CC1CCC(NC(=O)c2ccc3c(c2)N(Cc2ccccc2F)C(=O)c2ccccc2S3(=O)=O)CC1 (stereo not given) | x | -10.9% | u | x | x | 1.2%
O=C(c1cnsn1)N1CCOc2ccc(CN3CCOCC3)cc2C1 | x | 12.5%[9.04 µM] | -13.0% | x | x | x
C=C1CC[C@@H]2[C@](C)(CO)[C@H](O)CC[C@@]2(C)[C@@H]1C/C=C1/C(=O)OC[C@H]1O | x | 2.99µM* | 2.66µM* | x | x | x
Cn1ncc2c(O/N=C(\N)c3ccc(C(F)(F)F)cc3)ncnc21 | u | 6.51µM* | 5.17µM* | -70.5* | 16.3 | 3.9%
SMILES | ELG1 repair inh | DT40 TDP1 CPT | DT40 TDP1 no CPT | IL1B secr inh | Giardia killer | TDP1 inh
CCN1CCN(C(=S)Nc2ccc3nc(N4CCN(CC)CC4)cc(C)c3c2)CC1 | -8.9% | -83.4% | u | u | -2.6 | 8.2%
CCN1CCS/C1=C/C=C/C1=[N+](CC)CCS1 | -0.8% | 0.184µM* | 0.146µM* | 9.5 | 13.5 | 8.1%
Cc1ccc(C(C)C)c(OCCCCN2CCNCC2)c1 | 4.5% | 14.6µM* | 16.4µM* | -58.5* | 6.9 | x
Cc1cccc(N/C(=N/S(=O)(=O)c2ccccc2)c2ccccc2)n1 | 9.0% | u | 1.3% | -6.4 | 0.8 | 2.0%
C(=N\N1CCN(C2c3ccccc3-c3ccccc32)CC1)/c1ccncc1 | 28.7% | u | u | -21.2 | 4.1 | 7.4%
CS(=O)(=O)Nc1cccc(C(=O)CC2(O)C(=O)Nc3ccc(Br)cc32)c1 (stereo not given) | -10.0% | u | 20.6µM* | 39.4 | -19.5 | 2.0%
CN(C(=O)COC(=O)c1ccc2c(c1)OCCO2)c1ccccc1 | 11.1% | -2.8% | -22.7% | u | 1.6 | 2.6%
CCC(=O)NC(=S)Nc1ccc(Cl)cn1 | 14.3% | -8.9% | -1.5% | -6.0 | -1.8 | -2.0%
Cc1c(NC(=O)CC(C)C)cccc1-c1nc2cccnc2s1 | x | u | u | x | x | 5.2%
CN(C)CCCN(C(=O)CCc1ccccc1)c1nc2c(F)cccc2s1 | 1.9% | u | u | u | -9.2 | 0.6%
CCN(C(=O)COC(=O)/C=C/c1cccc(Br)c1)C1CCS(=O)(=O)C1 (stereo not given) | -24.4% | 3.1% | -9.9% | i | -7.2 | 2.7%
O=C(Nc1ccc2ccccc2c1)C(C1CC1)n1c(=O)c(-c2cc3ccccc3[nH]2)nc2ccccc21 (stereo not given) | x | u | u | -14.6 | x | x
COc1ccc(CNC(=O)C2CCN(S(=O)(=O)c3ccccc3)CC2)cc1 | -15.9% | -1.0% | -1.8% | -3.6 | 14.6 | 1.7%
COc1cccc(-n2nnnc2S(C)(=O)=O)c1 | u | 2.06µM* | 2.59µM* | -91.5* | 4.5 | -4.2%
COc1cc2c(cc1OC)CC(=O)N(C)CC2 | u | 0.6% | 0.6% | 0.0 | 0.8 | -2.5%
Cc1cccc(NC(=O)CSc2nc3ccccc3nc2N2CCC(C)CC2)c1 | x | 20.6µM* | 20.6µM* | x | x | -1.1%
COc1ccc2cc(C#N)c(N3CCN(C(=O)c4ccccc4C)CC3)nc2c1 | 13µM* | u | u | x | -4.4 | 7.7%
CCn1c(=O)c(C(=O)NNC(=O)c2ccccc2F)c(O)c2ccccc21 | 4.8% | u | 18.4µM* | 5.0 | -11.3 | -0.2%
